FMDV inh = blocks foot and mouth disease virus | FMDV antiviral cell-based qHTS | Potency, µM (titrated, usually from 57.9 µM), inactives show at the top dose activity change, negative = inhibition, most hits filed as inhibitors | 1.2% of 410,000 active | AID 1159524; calls by dose curve; tested in HEK293T cells; note: read-out not given here; potency is the fitted concentration of half-maximal effect; nearly all actives have a fitted effect of over 45% in size
VACV mCherry inh = vaccinia inhibition (mCherry reporter); AID 720579; Potency, µM (top dose mostly 36.5 µM), for the others: at the highest dose activity change, negative = inhibition, usual class: inhibitors; 0.63% of 310,000 active; Vaccinia virus mCherry reporter infection, fluorescence; calls by dose curve; tested in A549 cells; note: potency is the fitted concentration of half-maximal effect; nearly all actives have a fitted effect of over 35% in size
HCMV inh = blocks human cytomegalovirus replication. activity change, negative = inhibition, % at 57.5 µM. 4.5% of 410,000 active. HFF cells, HCMV-luciferase reporter, 72 h; active compounds read low. AID 1259415; in the data active = activity change below about -60%; inconclusive = no clear call, values can overlap the other calls; inactive = above about -39%
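Screen run at 2 compound doses on HFFs infected with reporter HCMV, MOI 1 PFU/cell. Luciferase activity from cell lysates at 72 h post infection gave inhibition relative to buffer-only and Salinomycin wells.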
Vaccinia Venus = vaccinia inhibition (Venus reporter); Vaccinia virus Venus reporter expression, fluorescence; Potency, µM (doses to about 36.5 µM), inactives show top-dose activity change, negative = inhibition, actives largely listed as inhibitors; 0.46% of 330,000 active; AID 720580; calls by dose curve; tested in A549 cells; note: potency is the fitted concentration of half-maximal effect; nearly all actives have a fitted effect of over 30% in size
HCV inh = inhibitors of hepatitis C virus infection | Huh7.5.1 HCVcc-Cre infection, luciferase reporter, 44 h | Potency, µM (highest dose often 41.8 µM), without a hit: at the top dose activity change, negative = inhibition, hits mostly inhibitors | 3.4% of 340,000 active; active = well fitted inhibition curve with a large enough effect; inconclusive = small, poorly fitted or top-dose-only effect, or another doubt; inactive = no such curve, though single readings can be large or run the other way; note: potency is the fitted concentration of half-maximal effect
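HCVcc-Cre virus at an moi near 0.5 was added right after compound to cells cultured 4 h from seeding (1,000 cells/well). Luciferase activity was determined 44 h later, 15 min after substrate addition at RT.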
Starred values were filed as active, the others as inactive; i = inactive; u = inconclusive; x = not tested or not shown; + = active, no number; ! = not active in a repeat; [ ] = another dose, or the depositor's remark. In the library only some 7.3% were active in any assay of this set; here they are far more common. % is set by controls: 0 for no effect and ±100 for the full control effect.

SMILES	FMDV inh	VACV mCherry inh	HCMV inh	Vaccinia Venus	HCV inh
CN(C)c1nc2c(N)ncnc2n1[C@H]1O[C@@H](CO)[C@H](O)[C@@H]1O	5.4%	i	-69.7*	-11.2%	16.1%
COc1ccc2nc(N3C(=O)CNC3=S)sc2c1	25.0%	i[7.34 µM]	-68.6*	0.2%[7.34 µM]	16.3%
Cc1ccc2sc(-c3ccc(NC(=O)c4cc(-n5cnnc5)ccc4Cl)cc3)nc2c1	8.2%	x	u	x	0.891µM*
Cc1ccc(C)c(S(=O)(=O)NCC(c2ccco2)S(=O)(=O)c2ccc(F)cc2)c1 (configuration not stated)	27.3%	-7.5%[7.34 µM]	-34.5	0.1%[7.34 µM]	x
COc1ccc(NC(=O)CN(C)C(=O)c2cccc(S(=O)(=O)N3CCN(c4ccc(F)cc4)CC3)c2)cc1	u	x	-73.4*	x	12.6µM*
O=C1[C@H](Cc2ccccc2)NC/C=C\C[C@@H](c2ccco2)N1Cc1ccccc1	x	-5.1%	x	-14.1%	x
CCOC(=O)c1cccn1C1C(=O)N(Cc2ccc(C(F)(F)F)cc2)c2ccc(F)cc21 (configuration not stated)	x	x	0.1	x	x
CCn1nc(C)c(CNC(=O)c2cc(COc3cncc(Cl)c3)on2)c1C	1.1%	-6.9%[7.34 µM]	-63.6*	11.3%[7.34 µM]	u
Cc1ccc2nc(SCC(=O)Nc3ccc(F)c([N+](=O)[O-])c3)[nH]c2c1	-2.8%	i	-10.8	-9.1%	u
CC(C)(C)OC(=O)[C@H](Cc1ccccc1)NC(=O)c1[nH]cnc1C(=O)N[C@@H](Cc1ccccc1)C(=O)OCc1ccccc1	-1.3%	-3.3%	93.7	-23.9%	6.9%
O=C(CC(NC(=O)c1ccccc1)c1ccccc1)OCc1nc(-c2cccc(Cl)c2)no1 (configuration not stated)	x	-17.5%	x	-6.4%	x
CCc1ccc(NC(=O)CSc2nc(=O)n(Cc3ccncc3)c3c2CCC3)cc1	u	-14.4%	-1.9	u	x
COc1ccccc1N1C(=O)c2cccc3c(Cl)ccc(c23)C1=O	-28.8%	-7.0%	-82.2*	-6.4%	u
CCCc1cc(=O)oc2c(C)c(OCC(=O)NC3CCN(Cc4ccccc4)CC3)ccc12	-2.1%	x	-32.1	x	6.31µM*
O=C(CCNC(=O)c1ccc(Cl)cc1)NCc1ccco1	-8.2%	-17.5%	-20.3	-11.6%	6.4%
CC(=O)N1CCCc2cc(S(=O)(=O)N3CCCC(C(=O)Nc4ccc(C)c(F)c4)C3)ccc21 (configuration not stated)	u	-11.2%	-38.1	-16.0%	x
CCOC(=O)c1c(C)[nH]c(C)c1S(=O)(=O)N(C)CC(=O)N1CCN(c2cccc(Cl)c2)CC1	-15.2%	u	u	-18.3%	x
COc1ccc(NC(=O)CSc2c(C(C)C)cnc3c2c(=O)n(C)c(=O)n3C)c(OC)c1	-29.9%	-14.0%	-2.1	-13.0%	x
Cc1sc(NC(=O)c2ccco2)c(C(Nc2ccccn2)c2ccccc2)c1C (configuration not stated)	-0.2%	-28.2%	-24.3	-15.8%	14.1µM*
C=C(C)CSc1nnc(-c2cccc(S(=O)(=O)N(C)C)c2)n1-c1cc(OC)ccc1OC	-13.3%	i	-70.7*	-1.4%	-23.5%
CCC(C(=O)N1CCN(c2ccccc2F)CC1)n1nc(C)c2sc3ccccc3c2c1=O (configuration not stated)	-24.4%	-4.8%	0.3	-17.2%	x
CC(C)(C)c1ccc(S(=O)(=O)/C=C\C#N)cc1	39.8µM*	x	x	x	x
Cc1cc(=O)oc2c(CN3CCN(C)CC3)c(O)c(Cl)cc12	20.9%	-21.3%[1.46 µM]	-102.0*	-11.6%	u
Cc1ccccc1NC(=O)Cn1c(=O)oc2cc(Br)ccc21	-24.2%	i	-15.8	-7.3%	x
Cc1ccc2nc(SC(C)C(=O)Nc3cccc([N+](=O)[O-])c3)[nH]c2c1 (configuration not stated)	u	-22.4%	-67.5*	u	u
SMILES	FMDV inh	VACV mCherry inh	HCMV inh	Vaccinia Venus	HCV inh
O=C(CN(C(=O)CCC(=O)Nc1nccs1)c1cccc(F)c1)NCCc1ccccc1	-3.9%	-2.0%	-88.3*	-7.3%	u
CCOc1ccc(OCCNC(=O)c2cc(C3CC3)nc3c2cnn3C(C)C)cc1	u	i	-23.5	-10.0%	3.16µM*
Cc1cc(-c2ccc(C)c(S(=O)(=O)NCc3cccc(Br)c3)c2)on1	15.1%	i	-63.2*!	-5.7%	-23.9%
Cc1c(Cl)cccc1NC(=O)c1cnc2sc(N3CCOCC3)nn2c1=O	-13.7%	-11.5%	-5.0	-5.1%	x
Cn1ncc(Cl)c1C(=O)N1CCN(c2ccc(Cl)c(Cl)c2)CC1	28.2µM*	-14.4%	0.8	-14.2%	-22.8%
Cc1ccc2nc(C)cc(C(=O)OCC(=O)Nc3cccnc3Cl)c2c1	-16.9%	3.7%	-76.4*	2.4%	0.5%
Cc1ccc(-c2cc(C(=O)N3CCC(C)CC3)c3ccccc3n2)cc1	26.7%	x	-71.5*	x	u
Cc1nn(C)c(Oc2ccccc2)c1CCNC(=O)C(C)(C)C	-13.8%	x	-83.5*	x	-0.1%
Cc1ccc(C2(c3noc(CN(C)CC4CCCCO4)n3)CCCC2)cc1 (configuration not stated)	-23.6%	x	-5.6	x	u
O=C(Nc1ccc([N+](=O)[O-])cc1)Nc1nc(-c2ccc(Cl)s2)cs1	u	u	-99.9*	5.62µM*	u
Cc1cc(C)c2cc(CN(CCN3CCCC3)C(=O)Nc3ccc(F)cc3)c(=O)[nH]c2c1	3.2%	x	46.5	-21.5%	u
COc1ccc(C(O)c2ncc(-c3ccccc3)[nH]2)c(OC)c1 (configuration not stated)	18.1%	44.5%	-66.5*	1.1%	x
CCc1ccc(C(=O)c2cn(CC(=O)Nc3ccc(C)c(C)c3)c3ccccc3c2=O)cc1	-0.9%	-20.6%	-3.7	u	x
COc1cccc(NC(=O)c2oc3ccccc3c2NC(=O)c2ccc(OC(C)C)cc2)c1	21.6%	-9.8%	52.5	-9.0%	x
O=C(C1CCCN(S(=O)(=O)c2ccccc2)C1)N1CCN(c2ccccc2)CC1 (configuration not stated)	u	-7.7%	-11.5	-23.6%	u
O=C(Nc1cccc(F)c1)N1CCc2nc(NCc3cccc(Oc4ccccc4)c3)ncc2C1	u	-5.5%	-77.8*	u	x
Cc1cccn2c(=O)c3cc(C#N)c(=NC(=O)c4ccco4)n(Cc4ccco4)c3nc12	-19.7%	-6.1%	-27.1	-9.8%	u
O=C(Nc1cccc(-c2nc3ccccc3s2)c1)c1cc(-n2cnnc2)ccc1Cl	2.2%	x	x	x	12.6µM*
O=C(Nc1cccc(Cl)c1)Nc1ccc(Br)cc1F	-19.1%	u	-69.0*	u	u
O=P1(Oc2ccccc2)OCCCS1 (configuration not stated)	35.5µM*	x	21.6	x	8.9%
COc1ccc(C(=O)N[C@H]2CC[C@@]34CCCN3C(=O)CCC[C@H]4[C@H]2Cc2ccccc2)cc1	x	x	-3.2	x	x
O=C(CN1C(=O)C(c2ccc(F)cc2)=NC12CCCCCC2)Nc1ccccc1Cl	-28.9%	-3.7%[7.34 µM]	-14.4	-3.1%[7.34 µM]	x
CCn1cc(/C=C(\NC(=O)c2ccc(OC)c(OC)c2)C(=O)NCCCn2ccnc2)c2ccccc21	0.0%	0.0%	-0.1	-3.9%	x
COc1cccc(-c2nc(N3CCN(C)CC3)c3ccccc3n2)c1O	8.3%	10µM*	129.2	u	u
Cc1nc(C(C)NC2CCN(c3cccc(NC(=O)c4ccncc4)c3)CC2)cs1 (configuration not stated)	11.3%	-9.8%	x	-5.8%	x

Screening data from PubChem BioAssay.
